GASC-1 inh: inhibitors of GASC-1 histone demethylase, primary screen, biochemical, fluorescence, DELFIA europium. Lysine-specific demethylase 4C (Homo sapiens), Q9H3R0. GST-JMJD2C(1-420) H3K9me3 demethylation. inhibition, % at 2.35 µM. actives 0.069% (n = 330,000). AID 2099, 2009;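 active = more than half of a compound's replicate wells show inhibition beyond 50%, single wells judged on their own value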;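 note: signal counts dimethyl H3K9 product captured on neutravidin plate; 0% = median of DMSO wells and 100% = 0.3 times that DMSO median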
DSG3 Ab inh: inhibitors of pemphigus antibody binding to DSG3, primary screen, biochemical, bead-based, flow cytometry, scFv-GFP; DSG3-coupled beads, scFv-anti-DSG3-GFP binding; active compounds read low; binding (percent of control), % at 10 µM; actives 0.48% (n = 310,000);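 active = binding more than 3 SD below its plate's average and above zero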;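 note: hits lower antibody fragment binding to DSG3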
VLA-4 inh: inhibition in human VLA-4 binding assay, primary screen, VLA-4 allosteric modulator project, MLPCN library, flow cytometry, VLA-4 expressing cells. inhibition, % (about 7 µM as worked out from the volumes in the protocol). ligand binding flow cytometry. Integrin alpha-4 (Homo sapiens), P13612. actives 0.2% (n = 330,000); in the data active = inhibition above about 50%
Target sequence (P13612 whole entry, looked up): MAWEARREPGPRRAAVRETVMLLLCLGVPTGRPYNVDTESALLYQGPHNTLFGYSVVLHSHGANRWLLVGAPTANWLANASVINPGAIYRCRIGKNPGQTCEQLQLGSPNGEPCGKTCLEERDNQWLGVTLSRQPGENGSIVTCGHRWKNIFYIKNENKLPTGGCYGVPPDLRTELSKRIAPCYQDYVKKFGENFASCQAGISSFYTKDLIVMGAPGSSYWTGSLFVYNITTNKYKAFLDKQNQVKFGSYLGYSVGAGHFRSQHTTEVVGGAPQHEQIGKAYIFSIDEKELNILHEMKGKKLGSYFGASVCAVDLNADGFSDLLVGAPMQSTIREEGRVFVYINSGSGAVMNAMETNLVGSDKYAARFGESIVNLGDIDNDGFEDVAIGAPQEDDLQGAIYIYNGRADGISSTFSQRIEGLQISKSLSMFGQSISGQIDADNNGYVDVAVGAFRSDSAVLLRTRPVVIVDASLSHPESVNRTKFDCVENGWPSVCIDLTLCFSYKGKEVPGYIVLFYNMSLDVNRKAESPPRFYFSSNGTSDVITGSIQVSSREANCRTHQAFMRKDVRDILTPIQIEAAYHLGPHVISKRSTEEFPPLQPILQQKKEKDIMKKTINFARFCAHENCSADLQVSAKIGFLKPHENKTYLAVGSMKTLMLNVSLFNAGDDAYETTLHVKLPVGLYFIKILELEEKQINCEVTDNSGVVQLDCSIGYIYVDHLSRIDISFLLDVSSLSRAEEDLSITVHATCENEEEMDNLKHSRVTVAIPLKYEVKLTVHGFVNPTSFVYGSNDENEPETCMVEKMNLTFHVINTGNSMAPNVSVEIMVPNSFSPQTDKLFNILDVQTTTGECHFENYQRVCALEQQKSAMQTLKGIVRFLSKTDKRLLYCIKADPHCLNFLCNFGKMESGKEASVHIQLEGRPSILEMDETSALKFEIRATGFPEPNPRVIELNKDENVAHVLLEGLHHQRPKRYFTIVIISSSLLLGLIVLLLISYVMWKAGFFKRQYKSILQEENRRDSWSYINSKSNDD
GRK2 inh: compounds blocking aptamer binding on GRK2 – biochemical, human GRK2, bead flow cytometry, HTS, primary screen; Beta-adrenergic receptor kinase 1 (Homo sapiens), P25098; FAM-aptamer displacement from GRK2; inhibition of aptamer binding, % at 10 µM; actives 0.59% (n = 330,000); AID 488847, 2010;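 active = inhibition of aptamer binding above 40%, roughly 3 SD of noise, on plates passing a quality check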;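 note: median bead fluorescence of bound FAM aptamer so fluorescent compounds give negative values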
PREPL inhibitor: PREPL enzyme inhibitors, primary screen, biochemical, fluorescence polarization; recombinant PREPL, fluorescence polarization activity-based probe; actives 0.68% (n = 320,000); Prolyl endopeptidase-like (Homo sapiens), Q4J6C6; inhibition, % at 5.96 µM; in the data active = inhibition above about 43%;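 note: 0% = enzyme with DMSO and 100% = wells lacking enzyme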
* hit, by the source's call. Compounds with a hit are over-represented: about 1.6% of the library has one in this group of screens.

For CC1CCCC(NC(=O)COC(=O)c2ccc(S(=O)(=O)N3CCOCC3)cc2)C1C (stereo not drawn) the results were GASC-1 inh 4.1, DSG3 Ab inh 106.6, VLA-4 inh 7.8, GRK2 inh 1.0 and PREPL inhibitor -5.0.
Cc1ccc(NC(=O)CN(C)S(=O)(=O)c2ccc(Cl)s2)c(O)c1 was read as GASC-1 inh -2.3, DSG3 Ab inh 105.1, VLA-4 inh 1.7, GRK2 inh 2.0 and PREPL inhibitor 3.3.
CC(C)(C)N(NC(=O)OCc1ccccc1)C(=O)c1ccccc1Cl was read as GASC-1 inh 1.9, DSG3 Ab inh 87.1, VLA-4 inh 2.0, GRK2 inh 0.0 and PREPL inhibitor -10.2.
CCCCCNc1nc(-c2ccccc2)cs1 was read as GASC-1 inh 7.2, VLA-4 inh 10.1, GRK2 inh 3.0 and PREPL inhibitor 69.9*.
O=C(O)C(=Cc1ccccc1)Cc1ccccc1 was read as DSG3 Ab inh 93.0.
`CCCCN1CNC(=S)N(c2ccc(C(=O)OCC)cc2)C1` gave GASC-1 inh 8.7, DSG3 Ab inh 98.4, VLA-4 inh 5.3, GRK2 inh 2.0 and PREPL inhibitor -1.9.
O=C(NC1CCCCC1)C(c1ccncc1)N(C(=O)c1csnn1)c1ccccc1F (stereo not drawn) was read as GASC-1 inh -4.8, DSG3 Ab inh 98.7, VLA-4 inh 6.5, GRK2 inh 0.0 and PREPL inhibitor -0.3.
`Cc1cccc2cc(C#N)c(SCCN3CCCCC3)nc12` gave GASC-1 inh 102.3*, VLA-4 inh -13.0, GRK2 inh 0.0 and PREPL inhibitor -2.3.
`c1cc(CNCCN2CCNCC2)ccn1` gave DSG3 Ab inh 58.0*.
C=CCn1c(SCC(=O)N2CCN(c3ccccc3)CC2)nc2c([nH]c3ccccc32)c1=O was read as GASC-1 inh -2.2, DSG3 Ab inh 91.3*, VLA-4 inh -6.0, GRK2 inh 0.0 and PREPL inhibitor 41.2.
Screening CCOc1cc(/C=C2/C(=N)N3N=C(CC)SC3=NC2=O)ccc1OC(=O)c1ccco1 returned GASC-1 inh -1.9, DSG3 Ab inh 91.6, VLA-4 inh 5.1, GRK2 inh 0.0 and PREPL inhibitor 40.5.
Cc1cccn2c(Nc3ccccc3)c(-c3ccccn3)nc12 was read as GASC-1 inh 12.1, DSG3 Ab inh 94.0, VLA-4 inh -1.4, GRK2 inh 2.0 and PREPL inhibitor -12.8.
For COCCn1c(SCC(=O)N2CCCC2)nc2c(c1=O)SCC2 the results were DSG3 Ab inh 106.8.
Cc1ccc(-c2csc3nc4ccc(C(=O)NCCO)cc4c(=O)n23)cc1 was read as GASC-1 inh -5.8, DSG3 Ab inh 95.9, VLA-4 inh -9.9, GRK2 inh 0.0 and PREPL inhibitor 7.0.
O=C(C=Cc1ccccn1)c1ccccc1 was read as DSG3 Ab inh 92.8.
`CCC(CC)C1=NN2C(=N)/C(=C\c3cc(C)n(-c4cccc(C)c4)c3C)C(=O)N=C2S1` gave GASC-1 inh 3.8, DSG3 Ab inh 71.6*, VLA-4 inh -1.1, GRK2 inh 3.0 and PREPL inhibitor -10.7.
Screening CC(N=Cc1c(O)c2ccccc2oc1=O)C(=O)O (stereo not drawn) returned GASC-1 inh -1.0, DSG3 Ab inh 51.3*, VLA-4 inh 4.2, GRK2 inh 0.0 and PREPL inhibitor -2.6.
For Cc1sc2ncnc(N3CCC(C(=O)Nc4nc(-c5ccc(F)cc5)cs4)CC3)c2c1C the results were GASC-1 inh -0.4, DSG3 Ab inh -13.9, VLA-4 inh 5.2, GRK2 inh 0.0 and PREPL inhibitor 13.6.
`O=C1NCCC/C1=N/Nc1ccc(F)cc1` gave GASC-1 inh 48.9, VLA-4 inh 3.9, GRK2 inh 2.0 and PREPL inhibitor 4.1.
COc1ccc(C(=O)N2CCN(c3ccccc3)CC2)cc1S(=O)(=O)N1CCCC1 was read as GASC-1 inh 5.0, DSG3 Ab inh 106.6, VLA-4 inh -8.3, GRK2 inh 2.0 and PREPL inhibitor 8.5.
For COc1ccccc1C(=O)Nc1c2c(nn1-c1cccc(C)c1C)CS(=O)(=O)C2 the results were GASC-1 inh -4.3, DSG3 Ab inh 32.2*, VLA-4 inh 7.8, GRK2 inh 0.0 and PREPL inhibitor -1.2.
Screening Cc1ccc(-c2csc3nc4cc(C(=O)NC5CCC(O)CC5)ccc4c(=O)n23)cc1 (stereo not drawn) returned GASC-1 inh 66.6*, DSG3 Ab inh 101.1, VLA-4 inh -8.2, GRK2 inh 0.0 and PREPL inhibitor 11.0.
Screening COc1ccccc1C(=O)N1C(CC(=O)Nc2ccc(C)c(C)c2)C(=O)NC2CCCCC21 (stereo not drawn) returned GASC-1 inh 0.2, DSG3 Ab inh 103.7, VLA-4 inh 4.1, GRK2 inh 3.0 and PREPL inhibitor 21.9.
`Cc1ccc(NC(=O)NCc2ccc3[nH]c(C)cc3c2)cc1` gave GASC-1 inh -3.0, DSG3 Ab inh 86.6*, VLA-4 inh -14.3, GRK2 inh 0.0 and PREPL inhibitor 11.4.
Screening COc1cc(/C=C/C=C2/CC/C(=C/C=C/c3ccc(O)c(OC)c3)C2=O)ccc1O returned DSG3 Ab inh 35.7*.
For CC1(C)CC(=O)C(C(O)c2ccc([N+](=O)[O-])cc2)C(C)(C)N1 (stereo not drawn) the results were GASC-1 inh 15.2, DSG3 Ab inh 98.6, VLA-4 inh 7.5, GRK2 inh 3.0 and PREPL inhibitor 4.0.
`CN(CC(=O)Nc1ccccc1C(F)(F)F)C(=O)c1ccccc1Sc1ccccc1C#N` gave GASC-1 inh -0.4, VLA-4 inh 22.0, GRK2 inh 0.0 and PREPL inhibitor 3.4.
`Cc1nc2ccc(NC(=O)CCS(=O)(=O)c3ccc(Cl)cc3)cc2s1` gave GASC-1 inh 2.8, DSG3 Ab inh -173.6*, VLA-4 inh 24.2, GRK2 inh 2.0 and PREPL inhibitor 2.4.
COc1ccc(-c2cn3c(C)c(C(=O)Nc4cccc(NC(C)=O)c4)sc3n2)cc1 was read as GASC-1 inh 3.6, DSG3 Ab inh 80.4*, VLA-4 inh 0.6, GRK2 inh 0.0 and PREPL inhibitor -19.4.
